Assay results reported in the supplement of paper PMC12645437, “Orthogonal IMiD-Degron Pairs Induce Selective Protein Degradation in Cells” (ACS Chemical Biology, 2025).
In all, about 8,300 sequences were measured (“log2 fold change of degron read counts, EGFP-low vs EGFP+ sorted cells (limma voom), compound-induced degradation”: median about -1.1, highest 2% from about 3.2 on). Many of the other results were omitted from the sample, so the highest values are more common in it than they were.

T1: CRBN, Q96SW2
T1 chain: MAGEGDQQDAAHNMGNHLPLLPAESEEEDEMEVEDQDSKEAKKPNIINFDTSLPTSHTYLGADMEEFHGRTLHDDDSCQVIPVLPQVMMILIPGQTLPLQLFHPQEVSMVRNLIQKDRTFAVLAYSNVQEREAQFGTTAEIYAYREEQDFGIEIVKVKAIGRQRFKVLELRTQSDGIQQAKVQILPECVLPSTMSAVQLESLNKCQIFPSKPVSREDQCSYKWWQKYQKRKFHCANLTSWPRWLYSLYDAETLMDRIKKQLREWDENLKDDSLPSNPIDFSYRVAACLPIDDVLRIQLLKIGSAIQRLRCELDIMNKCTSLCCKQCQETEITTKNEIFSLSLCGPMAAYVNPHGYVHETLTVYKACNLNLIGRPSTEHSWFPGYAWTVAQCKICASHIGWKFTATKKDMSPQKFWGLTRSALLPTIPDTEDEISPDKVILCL

B1: 46F_47M_49E_50Q_52G_53A_54Y_55F_67L_, Q9UKT9 (peptide)
chain: FMCEQCGAYFTQKGNLLRHIKL
B2: 46L_47T_49E_50I_52G_53F_54I_55C_67L_, Q9UKT9 (peptide)
chain: LTCEICGFICTQKGNLLRHIKL
B3: 46F_47K_49D_50V_52G_53A_54P_55F_67L_, Q9UKT9 (peptide)
chain: FKCDVCGAPFTQKGNLLRHIKL
B4: 46F_47D_49D_50V_52G_53A_54R_55F_67L_, Q9UKT9 (peptide)
chain: FDCDVCGARFTQKGNLLRHIKL
B5: 46F_47G_49D_50V_52G_53A_54R_55F_67L_, Q9UKT9 (peptide)
chain: FGCDVCGARFTQKGNLLRHIKL
B6: 46F_47M_49D_50V_52G_53A_54R_55F_67L_, Q9UKT9 (peptide)
chain: FMCDVCGARFTQKGNLLRHIKL
B7: 46F_47F_49D_50V_52G_53A_54R_55F_67L_, Q9UKT9 (peptide)
chain: FFCDVCGARFTQKGNLLRHIKL
B8: 46F_47Y_49D_50V_52G_53A_54R_55F_67L_, Q9UKT9 (peptide)
chain: FYCDVCGARFTQKGNLLRHIKL
B9: 46F_47L_49D_50V_52G_53A_54R_55F_67L_, Q9UKT9 (peptide)
chain: FLCDVCGARFTQKGNLLRHIKL
B10: 46F_47W_49D_50V_52G_53A_54R_55F_67L_, Q9UKT9 (peptide)
chain: FWCDVCGARFTQKGNLLRHIKL
B11: 46F_47H_49D_50V_52G_53A_54R_55F_67L_, Q9UKT9 (peptide)
chain: FHCDVCGARFTQKGNLLRHIKL
B12: 46F_47V_49D_50V_52G_53A_54R_55F_67L_, Q9UKT9 (peptide)
chain: FVCDVCGARFTQKGNLLRHIKL
B13: 46F_47C_49D_50Q_52G_53A_54V_55F_67L_, Q9UKT9 (peptide)
chain: FCCDQCGAVFTQKGNLLRHIKL
B14: 46F_47E_49D_50V_52G_53A_54H_55F_67L_, Q9UKT9 (peptide)
chain: FECDVCGAHFTQKGNLLRHIKL
B15: 46F_47E_49P_50Q_52G_53A_54P_55F_67L_, Q9UKT9 (peptide)
chain: FECPQCGAPFTQKGNLLRHIKL
B16: 46F_47M_49N_50Q_52G_53A_54K_55F_67L_, Q9UKT9 (peptide)
chain: FMCNQCGAKFTQKGNLLRHIKL
B17: 46L_47E_49E_50I_52G_53F_54G_55C_67L_, Q9UKT9 (peptide)
chain: LECEICGFGCTQKGNLLRHIKL
B18: 46F_47M_49D_50V_52G_53A_54Q_55F_67L_, Q9UKT9 (peptide)
chain: FMCDVCGAQFTQKGNLLRHIKL
B19: 46F_47H_49N_50I_52G_53A_54C_55F_67L_, Q9UKT9 (peptide)
chain: FHCNICGACFTQKGNLLRHIKL
B20: 46F_47G_49N_50Q_52G_53H_54W_55F_67L_, Q9UKT9 (peptide)
chain: FGCNQCGHWFTQKGNLLRHIKL
B21: 46F_47N_49P_50Q_52G_53A_54G_55F_67L_, Q9UKT9 (peptide)
chain: FNCPQCGAGFTQKGNLLRHIKL
B22: 46F_47G_49E_50I_52G_53A_54C_55F_67L_, Q9UKT9 (peptide)
chain: FGCEICGACFTQKGNLLRHIKL
B23: 46F_47E_49E_50I_52G_53A_54C_55F_67L_, Q9UKT9 (peptide)
chain: FECEICGACFTQKGNLLRHIKL
B24: 46F_47R_49E_50I_52G_53A_54C_55F_67L_, Q9UKT9 (peptide)
chain: FRCEICGACFTQKGNLLRHIKL
B25: 46F_47M_49E_50I_52G_53A_54C_55F_67L_, Q9UKT9 (peptide)
chain: FMCEICGACFTQKGNLLRHIKL
B26: 46F_47S_49E_50I_52G_53A_54C_55F_67L_, Q9UKT9 (peptide)
chain: FSCEICGACFTQKGNLLRHIKL
B27: 46F_47C_49E_50I_52G_53A_54C_55F_67L_, Q9UKT9 (peptide)
chain: FCCEICGACFTQKGNLLRHIKL
B28: 46F_47T_49E_50I_52G_53A_54C_55F_67L_, Q9UKT9 (peptide)
chain: FTCEICGACFTQKGNLLRHIKL
B29: 46F_47Q_49E_50I_52G_53A_54C_55F_67L_, Q9UKT9 (peptide)
chain: FQCEICGACFTQKGNLLRHIKL
B30: 46F_47Y_49E_50I_52G_53A_54C_55F_67L_, Q9UKT9 (peptide)
chain: FYCEICGACFTQKGNLLRHIKL
B31: 46F_47V_49E_50I_52G_53A_54C_55F_67L_, Q9UKT9 (peptide)
chain: FVCEICGACFTQKGNLLRHIKL
B32: 46F_47D_49E_50I_52G_53A_54C_55F_67L_, Q9UKT9 (peptide)
chain: FDCEICGACFTQKGNLLRHIKL
B33: 46F_47K_49E_50I_52G_53A_54C_55F_67L_, Q9UKT9 (peptide)
chain: FKCEICGACFTQKGNLLRHIKL

Target: T1, CRBN, Q96SW2
Assay: log2 fold change of degron read counts, EGFP-low vs EGFP+ sorted cells (limma voom), compound-induced degradation; higher = more compound-induced degradation of the degron-EGFP fusion; degrons are variants of IKZF1/3 zinc finger 2; compound dose not given here
Conditions: Jurkat, 18 h
Procedure: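 Pooled library of 8380 IKZF3 ZF2 degron mutants (positions 146-167 varied within the IKZF3 130-189 degron; only the varied core is printed, flanks not printed) fused to EGFP with IRES-mCherry, lentivirally expressed in Jurkat cells. mCherry+ cells were treated with one IMiD compound for 18 h (dose not stated) and FACS-sorted into EGFP-low and EGFP+ populations. Degron sequences were counted by NGS, and log2FC (EGFP-low vs EGFP+) was estimated by limma voom over 3 biological replicates.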

[1] = compound: compound 19 (5-tert-butyl-thalidomide)
[2] = compound: compound 22 (5-morpholino-thalidomide)
[3] = compound: compound 33 (diphenyl IMiD analogue)
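Also: pooled lentiviral library of zinc finger degron-EGFP fusions in mCherry-positive Jurkat cells, FACS-sorted after compound exposure, with degron abundance counted by next-generation sequencing.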

| Sequence | log2 fold change of degron read counts [1] | log2 fold change of degron read counts [2] | log2 fold change of degron read counts [3] | log2 fold change of degron read counts (compound: thalidomide) |
| --- | --- | --- | --- | --- |
| B1 | -2.39 | -2.36 | -0.295 | -2.25 |
| B2 | -0.462 | -0.661 | 0.241 | 1.1 |
| B3 | -0.146 | -0.607 | -2.1 | 0.295 |
| B4 | 0.864 | -0.479 | -1.77 | -0.643 |
| B5 | 1.49 | -0.377 | -1.65 | -0.568 |
| B6 | -1.48 | -1.88 | 0.0127 | -0.773 |
| B7 | 3.5 | 3.15 | 0.549 | -0.102 |
| B8 | 3.21 | 3.28 | 0.5 | -0.569 |
| B9 | -1.59 | -2.29 | -1.43 | -0.242 |
| B10 | 2.89 | 3.6 | 0.211 | 0.033 |
| B11 | 0.448 | 0.585 | -1.42 | -1.6 |
| B12 | -0.856 | 0.623 | -0.882 | 0.963 |
| B13 | -2.49 | -1.9 | -0.705 | -2.14 |
| B14 | -2.74 | -4.09 | -1.55 | -1.76 |
| B15 | -2.11 | -2.37 | -1.67 | -1.19 |
| B16 | -2.87 | -2.47 | -2.42 | -2.11 |
| B17 | -0.956 | -2.31 | -1.15 | -0.202 |

| Sequence | log2 fold change of degron read counts [1] | log2 fold change of degron read counts [2] | log2 fold change of degron read counts [3] | log2 fold change of degron read counts (compound: thalidomide) |
| --- | --- | --- | --- | --- |
| B18 | -1.67 | -1.16 | 1.5 | -0.932 |
| B19 | 1.16 | 1.39 | 0.659 | -0.53 |
| B20 | -0.98 | -1.42 | -1.2 | -0.959 |
| B21 | -0.184 | -2.36 | -1.35 | -2.07 |
| B22 | 3.4 | 2.93 | 2.06 | 1.14 |
| B23 | 0.505 | -1.14 | 1.9 | 2.35 |
| B24 | 0.0911 | -0.251 | 1.83 | 1.53 |
| B25 | 0.319 | 0.12 | 2.53 | 1.09 |
| B26 | 3.31 | 2.47 | 2.56 | 1.4 |
| B27 | 2.78 | 2.06 | 2.71 | 2.24 |
| B28 | 1.77 | 2.36 | 2.49 | 2.86 |
| B29 | 1.23 | 3.08 | 2.71 | 3.48 |
| B30 | 3.73 | 3.6 | 2.92 | 1.43 |
| B31 | 0.542 | 1.78 | 2.28 | 2.75 |
| B32 | 1.52 | -0.309 | 0.629 | 0.633 |
| B33 | -0.172 | -3.02 | -3.63 | -0.785 |
